Reference: PubChem BioAssay (NCI)
This is part of a sample that, as a whole, favours compounds with a hit. Of some 83,000 tested, about 20% had one in any assay.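 Compound tested at a single concentration for 48 hours in 96-well plates; a percent growth value below 10 was scored as active.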 A number with no mark means an inactive call. Calls of active or inactive are those of the source.

Key:
Test in all cases: NCI-60 one-dose screen, 48 h (100 = growth as untreated, 0 = no growth, -100 = all killed)
Conditions in all cases: 10 µM unless noted
NCI-H23 lung = tested on: NCI-H23 lung
NCI-H226 lung = tested on: NCI-H226 lung
NCI-H322M lung = tested on: NCI-H322M lung
HOP-62 NSCLC = tested on: HOP-62 NSCLC
NCI-H460 lung = tested on: NCI-H460 lung
HOP-92 NSCLC = tested on: HOP-92 NSCLC
NCI-H522 lung = tested on: NCI-H522 lung
A549/ATCC NSCLC = tested on: A549/ATCC NSCLC
786-0 renal = tested on: 786-0 renal
COLO 205 colon = tested on: COLO 205 colon
DU-145 prostate = tested on: DU-145 prostate
K-562 leukemia = tested on: K-562 leukemia
MALME-3M melanoma = tested on: MALME-3M melanoma
MDA-MB-231 breast = tested on: MDA-MB-231 breast
RXF 393 renal = tested on: RXF 393 renal
SF-268 CNS = tested on: SF-268 CNS
SF-295 CNS = tested on: SF-295 CNS
SF-539 CNS = tested on: SF-539 CNS
UACC-257 melanoma = tested on: UACC-257 melanoma
M14 melanoma = tested on: M14 melanoma

SMILES | growth (NCI-H23 lung) | growth (NCI-H226 lung) | growth (NCI-H322M lung) [%] | growth (HOP-62 NSCLC) | growth (NCI-H460 lung) | growth (HOP-92 NSCLC) | growth (NCI-H522 lung) | growth (A549/ATCC NSCLC) | growth (786-0 renal) | growth (COLO 205 colon) | growth (DU-145 prostate) | growth (K-562 leukemia) | growth (MALME-3M melanoma) | growth (MDA-MB-231 breast) | growth (RXF 393 renal) | growth (SF-268 CNS) [%] | growth (SF-295 CNS) | growth (SF-539 CNS) | growth (UACC-257 melanoma) | growth (M14 melanoma)
O=C(O)CCCn1c(SCc2c(Cl)cccc2Cl)nc2ccsc2c1=O | 33.6% | 43.4% | 48.3 | 45.2% | 10.2% | 24.5% | -3.68% (active) | 34.4% | 23.9% | 3.82% (active) | 3.54% (active) | 9.27% (active) | 47.7% | 42% | -27.9% (active) | 39.5 | 14.6% | -20.1% (active) | 68.4% | -11.1% (active)
COC(=O)C1=Nc2ccc(F)cc2/C1=C\c1sc(Nc2ccc(O)cc2)nc1O | 73.4% | 78.2% | 96.7 | 64.3% | 102% | 42.7% | 47.4% | 99% | 66.1% | 101% | 93.9% | 23.2% | 45.9% | 76.7% | 43.6% | 59.8 | 61% | 55.4% | 72.2% | 49%
O=c1oc2c(cnc3ccccc32)cc1-c1cccs1 | 101% | 107% | 104 | 100% | 112% | 102% | 104% | 104% | 98.8% | 106% | 113% | 94.1% | 103% | 107% | 112% | 100 | 105% | 105% | 108% | 104%
C/C(=C(\c1ccc(OCCN2CCCCCC2)cc1)c1ccc(OC(=O)Cc2ccccc2)cc1)c1ccc(Cl)cc1 | 48.5% | 91.2% | 73.5 | 7.91% (active) | -60.1% (active) | 49.5% | 38.8% | 31.7% | -42% (active) | -79.7% (active) | 62.3% | -35.1% (active) | 22.6% | 35.1% | 21.1% | 49 | 3.77% (active) | 46.9% | 5.81% (active) | -53.1% (active)
COc1ccc(C2=Nc3c(N)ncnc3NC(c3cccc(Nc4ccnc5cc(C(F)(F)F)ccc45)c3)C2)cc1 (stereo not given) | 70.1% | 64.2% | 81.3 | 63.7% | 70.9% | 31.4% | 69.6% | 59.8% | 59.4% | 62.4% | 80.2% | 15.5% | 72.3% | 46.3% | 41% | 56.9 | 61.9% | 70% | 74.9% | 66%
CCOC(=O)C1=C(c2ccccc2)N=c2s/c(=C/c3ccc(Br)cc3)c(=O)n2C1c1ccc(O)cc1 (stereo not given) | 95.4% | 86.6% | 91.9 | 105% | 94.1% | 71.2% | 87.9% | 80.2% | 77.4% | 118% | 95.5% | 77.6% | 94.3% | 81.6% | 102% | 83.8 | 95.6% | 97.9% | 86.9% | 87.2%
O=C(O)C1CN(c2cccc(Cl)c2)N(c2cccc(Cl)c2)C1=O (stereo not given) | 89.8% | 92.8% | 83.9 | 88% | 102% | 101% | 87.1% | 105% | 96.5% | 94.5% | 96.2% | 101% | 70.8% | 85.1% | 94.9% | 81.7 | 95.6% | 100% | 99.3% | 87.8%
CCN(CCO)CC(C)Nc1ccc([N+](=O)[O-])c2sc3ccccc3c(=O)c12 (stereo not given) | 40.2% | 14.4% | 15.6 | 36.9% | 9.73% (active) | -0.953% (active) | 15.3% | 12.2% | 34.3% | 15% | 41.3% | 12.5% | 13.4% | 48.8% | 9.27% (active) | 36.1 | 17.4% | 25% | 31.5% | 29.3%
CCOC(=O)c1n[nH]n2c1nc(=O)c1cnn(C)c12 | 96.5% | 98.1% | 99.4 | 103% | 103% | 103% | 91% | 86.7% | 106% | 111% | 98.5% | 93% | 101% | 113% | 109% | 96.1 | 108% | 103% | 86.4% | 102%
Cc1c2cc[nH]c(=O)c2c(C)c2c1[nH]c1ccc(OC(=O)c3ccccc3)cc12 | 24.4% | 38.5% | 40.8 | 18.7% | 1.23% (active) | 40.9% | 26.9% | 6.49% (active) | 44.9% | 30.4% | 34% | 36.2% | 20% | 34% | 37.4% | 40 | 31.6% | 17.1% | 11.2% | 33.7%
CC(C)[C@@]12C[C@@H](OC(=O)COC(=O)c3ccccc3)[C@@](C)(O1)[C@@H]1CC[C@@H](C)[C@H]1[C@@H]2OC(=O)/C=C/c1ccccc1 | 90.1% | 64.4% | 87 | 89.5% | 95.3% | 76.9% | 80.9% | 80.9% | 68.7% | 108% | 101% | 75.4% | 106% | 86.3% | -2.22% (active) | 63.4 | 94.5% | 95.4% | 95.3% | 104%
O=C1/C=C/[C@@H](O)[C@@H]2C[C@@H](O)C[C@H]2/C=C/CCC[C@H](CCOCc2ccccc2)O1 | 7.5% (active) | -32.3% (active) | 31 | 30.9% | 16.2% | -16% (active) | -38.8% (active) | 14.5% | -51% (active) | -74.5% (active) | 12.6% | 10.2% | -24.6% (active) | -71.5% (active) | -2.06% (active) | 13.1 | -18.3% (active) | 26.2% | 20.4% | 9.22% (active)
